# Screening data: PubChem BioAssay, several laboratories
# ERa coact inh: ER-alpha (human) coactivator binding inhibition | TR-FRET ER-alpha LBD / SRC-1 peptide, estradiol-bound | inhibition, % at 25.6 µM | 1.7% of 86,000 active | AID 629; in the data active means inhibition above about 50%;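 further: 0% = receptor plus peptide control and 100% = peptide only without receptor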
# ERb coact inh: ER-beta (human) coactivator binding inhibition; inhibition, % at 25.6 µM; Q92731; TR-FRET ER-beta LBD / SRC1-Cy5 peptide binding; receptor agonist-loaded with 1 µM estradiol; 1.3% of 86,000 active;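 active means compounds whose percent inhibition of the receptor-coactivator binding signal exceeds about 50% in the single-dose screen, limit read from the data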;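 further: 0% = receptor plus peptide wells without compound and 100% = peptide-only wells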
# ERa SRC1 pot: ER-alpha (human) coactivator binding potentiation; P03372; TR-FRET ERalpha-LBD/SRC-Cy5 coactivator binding, 2 h; 100 = basal binding, no effect; coactivator binding (% of control), % at 25.6 µM; 1.3% of 86,000 active; AID 639; in the data active means activity above about 200%;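 further: binding measured in presence of low estradiol as agonist stimulus; 0% = peptide alone without receptor and 100% = receptor with peptide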
# MT1-MMP txn act: activates MT1-MMP transcription. 0.16% of 86,000 active. HT1080 MT1-MMP promoter luciferase reporter, luminescence, overnight; stronger effect = higher value. AID 750. activation factor at 10 µM;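 active means activation factor of at least 2 for MT1-MMP transcription at 10 µM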
# DAT uptake mod: modulates human dopamine transporter uptake under cocaine | B-score at 10 µM | LLC-PK1 hDAT cells, [14C]-dopamine uptake with cocaine IC80; actives deviate in either direction | 1.3% of 110,000 active | AID 449768 | Q01959;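 active means Z score or B-score, a plate-position-corrected score, falls beyond the plate's 99.7% confidence bounds, in either direction; inactive means both scores lie inside the 99.7% bounds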;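 further: scored against the spread of the other compound wells on the same plate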
# Target sequence (Q01959 whole entry, looked up): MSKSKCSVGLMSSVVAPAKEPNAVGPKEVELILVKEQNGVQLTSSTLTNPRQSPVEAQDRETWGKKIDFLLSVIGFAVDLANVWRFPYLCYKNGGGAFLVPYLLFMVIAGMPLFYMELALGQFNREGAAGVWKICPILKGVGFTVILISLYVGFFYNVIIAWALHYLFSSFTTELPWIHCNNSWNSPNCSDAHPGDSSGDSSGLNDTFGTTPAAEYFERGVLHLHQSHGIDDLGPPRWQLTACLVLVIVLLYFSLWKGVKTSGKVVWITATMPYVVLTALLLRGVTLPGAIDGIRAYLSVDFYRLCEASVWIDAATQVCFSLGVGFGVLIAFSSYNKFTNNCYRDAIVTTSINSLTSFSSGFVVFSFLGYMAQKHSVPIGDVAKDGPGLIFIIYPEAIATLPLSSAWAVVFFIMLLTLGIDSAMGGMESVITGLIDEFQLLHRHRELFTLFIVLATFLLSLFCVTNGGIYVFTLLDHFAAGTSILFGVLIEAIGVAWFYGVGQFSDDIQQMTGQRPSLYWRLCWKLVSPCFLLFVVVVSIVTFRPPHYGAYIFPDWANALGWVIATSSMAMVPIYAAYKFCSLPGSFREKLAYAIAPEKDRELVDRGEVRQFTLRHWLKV
# The depositor's hits bear a star; · = not tested or not shown; + = active, no number; ! = a repeat was not active; [ ] = another dose, or the depositor's remark. An excerpt weighted towards active compounds, which were near 3.8% of everything screened.
SMILES,ERa coact inh,ERb coact inh,ERa SRC1 pot,MT1-MMP txn act,DAT uptake mod
CNc1sc(C(=O)c2ccccc2F)c(N)c1-c1nc2ccccc2s1,16,21,36,2.1*,-0.35
CCN(C(=O)c1cnc(N2CCN(c3ncccn3)CC2)c2ccccc12)c1cccc(Cl)c1,8,6,75,1.2,2.2*!
O=[N+]([O-])c1ccccc1/C=C/C=N/n1c(-c2ccc(Cl)cc2)n[nH]c1=S,·,·,·,·,0.81
CCc1nc2ccccc2c(=O)n1NC(=O)c1c(O)c2ccccc2[nH]c1=O,-36,0,273*,1.2,0.89
Cc1ccccc1-n1nc2c(c1NC(=O)c1ccc(Br)o1)CSC2,20,42,207*[fluorescence artefact?],1.1,-0.94
COc1cc(/C=C(\C#N)C(=O)Nc2ccc(SC(F)F)cc2)cc(OC)c1OC,·,·,·,·,-0.17
CCOC(=O)N1CCN(c2c(NCCCN3CCCCCC3)c(=O)c2=O)CC1,-1,0,101,·,-0.18
O=C(NCc1ccco1)c1cc(-c2ccc3c(c2)OCO3)on1,26,11,261*[fluorescence artefact?],1.7,-0.4
C/C=C\C(=O)Nc1cccc(C2=NOC3(C2)C[C@H](C(N)=O)N(C(=O)[C@H]2CCC(=O)N2)C3)c1 (stereo partly drawn),·,·,·,·,-0.03
CCn1c(CNc2ccc(Cl)cc2)nnc1SCc1ccccc1,·,·,·,·,1.8*
O=C(Nc1ccccc1)C1=C[C@@H](C2CC2)C[C@@H](OCCCCO)O1,·,·,·,·,-1.5
COc1ccc(-c2noc(CCC(=O)Nc3nc4ccccc4s3)n2)cc1,14,-2,208*[fluorescence artefact?],1.3,-0.075
N#CC1(C#N)CC(C=O)=C(N)C1(C#N)CC(=O)c1ccc(F)cc1 (stereo not drawn),11,6,94,1.1,-2.2*
O=C(COc1ccc2ccccc2c1)NCCNC(=O)COc1ccc2ccccc2c1,11,-4,317*[fluorescence artefact?],1.4,0.036
CCCCn1nnnc1NCc1ccc(C)s1,-7,0,90,1,-0.83
Cc1c(C(=O)Nc2ccncc2)sc2nc(-c3ccccc3)cn12,14,-4,214*[fluorescence artefact?],1,-0.01
CCOC(=O)C[C@H]1c2ccccc2S(=O)(=O)N1c1cccc(OC)c1,·,·,·,·,-0.09
CCc1ccc2nc(NC(=O)CSCc3c(C)noc3C)sc2c1,6,91*[fluorescence artefact?],83,1.3,-0.097
CCNC(=O)NC(=O)CSc1cccc(C(F)(F)F)c1,0,6,110,1.2,0.088
CCCc1cc2c(=O)c(-c3ccccn3)coc2cc1OC,9,7,+[fluorescence artefact?],1.6,-0.56
CCC(C)(C)n1c(=O)[nH]c2c(c1=O)CCC2,3,5,135,1,3*
Cc1csc(C(C#N)C(=O)c2ccncc2)n1 (stereo not drawn),32,63*,65,1,·
Cc1cccc(NC2=C(Cl)C(=O)OC2NC(=O)c2ccccc2)c1 (stereo not drawn),3,-4,90,1.2,-0.49
COC(=O)c1[nH]c2cccc(OC)c2c1NC(=O)C(C)N1CCC(C)CC1 (stereo not drawn),-12,-15,130,1.1,0.035
CCc1cc2c(NCC3CCCO3)nc(C)nc2s1 (stereo not drawn),-7,-3,112,1.1,0.65
SMILES,ERa coact inh,ERb coact inh,ERa SRC1 pot,MT1-MMP txn act,DAT uptake mod
COc1ccc(C(OC(=O)c2ccco2)C(=O)NCC2CCCO2)cc1 (stereo not drawn),-5,-1,113,1.1,-7.3*
COc1cccc(-c2cc(C(=O)N3CCc4ccccc4C3)no2)c1,-2,10,94,1.1,2.2
COc1ccc(C(=O)NC(=O)Nc2cc(C)ccn2)cc1,17,-20,210*,0.1,-1.5
CCCC[C@H]1C[C@@H]1[C@@H]1N(P(=O)(c2ccccc2)c2ccccc2)C[C@@](O)(c2ccccc2)CC12CC2,·,·,·,1.1,·
CC(C)CSc1nc2c(c(=O)[nH]c(=O)n2C)n1CC(O)COc1cccc2ccccc12 (stereo not drawn),13,56*,75,1.3,1.9
Cc1cccc(N(CC(=O)N/N=C/c2cc([N+](=O)[O-])ccc2Cl)S(C)(=O)=O)c1C,·,·,·,·,0.4
O=C(O)C1Nc2c(C(=O)N3CCOCC3)cccc2C2C=CCC12 (stereo not drawn),70*,82*,20,1.3,0.83
Cc1ccc(/C(N)=N/OC(=O)N2CCOCC2)cc1,·,·,·,·,-0.038
COC(=O)c1cc2sc(Cl)cc2n1CC(=O)NCCC(C)C,-4,0,226*[fluorescence artefact?],1.1,1.5
O=C(CCC(=O)OCC(=O)c1ccc(Br)cc1)Nc1ccc(Br)c2cccnc12,·,·,·,·,-0.0096
Cc1nc(OCC(=O)c2ccc(Cl)cc2)c(C#N)c2c1COC(C)(C)C2,2,-9,773*[fluorescence artefact?],1.1,-0.53
